Results as given in PubChem BioAssay (NCATS).
Inconclusive results are not listed. Where a call stands in place of a potency, no number is given. Active and inactive are the calls of the source. Calls come from the whole dose curve; as a rule, active = well fitted inhibition curve with a large enough effect; inconclusive = small, poorly fitted or top-dose-only effect; inactive = flat fitted curve, though single readings scatter.

How the values were obtained:
Assay in all cases: qHTS profiling for inhibitors of Plasmodium falciparum proliferation (AID 504749); note: nearly all actives have a fitted effect of over 60% in size
Details in all cases: P. falciparum in erythrocytes, SYBR Green DNA, 72 h; series mostly up to 28.7 µM
[1] = system: 7G8
Summary of the method: (§1)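 P. falciparum-infected erythrocytes (0.3% parasitemia, 2.5% hematocrit) incubated with compound 72 h at 37 C, 5% CO2. Parasite DNA detected by SYBR Green after lysis, overnight at room temperature; normalised to 0.29 uM artemisinin and DMSO.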

[2] = system: AA1029
Summary of the method: as §1

[3] = system: AS120
Summary of the method: as §1

[4] = system: ATS189
Summary of the method: as §1

[5] = system: ATS95
Summary of the method: as §1

[6] = system: C2A
Summary of the method: as §1

[7] = system: CP185
Summary of the method: as §1

[8] = system: CP191
Summary of the method: as §1

[9] = system: CP192
Summary of the method: as §1

[10] = system: CP194
Summary of the method: as §1
Potency is the fitted concentration of half-maximal effect.

Structure (SMILES)	Potency [1]	Potency [2]	Potency [3]	Potency [4]	Potency [5]	Potency [6]	Potency [7]	Potency [8]	Potency [9]	Potency [10]
CCCc1cc(C(N)=S)ccn1	inactive	inactive	inactive	inactive	inactive	inactive	inactive	inactive	inactive	inactive
NC(=O)c1cccnc1	inactive	inactive	inactive	inactive	inactive	inactive	inactive	inactive	inactive	inactive
CC(C)(C#N)c1cc(Cn2cncn2)cc(C(C)(C)C#N)c1	inactive	inactive	inactive	inactive	inactive	inactive	inactive	inactive	inactive	inactive
CNS(=O)(=O)Cc1ccc2[nH]cc(CCN(C)C)c2c1	inactive	inactive	inactive	inactive	inactive	inactive	inactive	inactive	inactive	inactive
CN1CCN(c2c(F)cc3c(=O)c(C(=O)O)cn4c3c2OCN4C)CC1	inactive	inactive	inactive	inactive	inactive	inactive	inactive	inactive	inactive	inactive
COc1cnc(NS(=O)(=O)c2ccc(N)cc2)nc1	inactive	inactive	inactive	inactive	inactive	inactive	inactive	inactive	inactive	inactive
CNC1CCCN(c2c(F)cc3c(=O)c(C(=O)O)cn(C4CC4)c3c2OC)C1 (configuration not stated)	inactive	inactive	inactive	inactive	inactive	inactive	inactive	inactive	inactive	inactive
COc1ncnc(NS(=O)(=O)c2ccc(N)cc2)c1OC	inactive	inactive	inactive	inactive	inactive	inactive	inactive	inactive	inactive	inactive
Cc1cccc(N(C)C(=S)Oc2ccc3ccccc3c2)c1	inactive	inactive	inactive	inactive	inactive	inactive	inactive	inactive	inactive	inactive
CCN(C)C(=O)Oc1cccc([C@H](C)N(C)C)c1	inactive	inactive	inactive	inactive	inactive	inactive	inactive	inactive	inactive	inactive
COC(=O)Nc1nc2ccc(C(=O)c3ccccc3)cc2[nH]1	inactive	inactive	inactive	inactive	inactive	inactive	inactive	inactive	inactive	inactive
CC(=O)Oc1ccccc1C(=O)Nc1ncc([N+](=O)[O-])s1	10 µM (active)	inactive	inactive	inactive	inactive	inactive	inactive	inactive	inactive	inactive
Nc1nc(N)c2nc(CNc3ccc(C(=O)NC(CCC(=O)O)C(=O)O)cc3)cnc2n1 (configuration not stated)	inactive	inactive	inactive	inactive	inactive	inactive	inactive	inactive	inactive	inactive
N[C@@H](C(=O)N[C@@H]1C(=O)N2C(C(=O)O)=C(Cl)CS[C@H]12)c1ccccc1	inactive	inactive	inactive	inactive	inactive	inactive	inactive	inactive	inactive	inactive
COc1cc(NS(=O)(=O)c2ccc(N)cc2)nc(OC)n1	inactive	inactive	inactive	inactive	inactive	inactive	inactive	inactive	inactive	inactive
OC(Cn1cncn1)(Cn1cncn1)c1ccc(F)cc1F	inactive	inactive	inactive	inactive	inactive	inactive	inactive	inactive	inactive	inactive
CCc1cc(C(N)=S)ccn1	inactive	inactive	inactive	inactive	inactive	inactive	inactive	inactive	inactive	inactive
Cc1cccc(Nc2ccncc2S(=O)(=O)NC(=O)NC(C)C)c1	inactive	inactive	inactive	inactive	inactive	inactive	inactive	inactive	inactive	inactive
CC(C)OC(=O)C(C(=O)OC(C)C)=C1SC=CS1	inactive	inactive	inactive	inactive	inactive	inactive	inactive	inactive	inactive	inactive

Structure (SMILES)	Potency [1]	Potency [2]	Potency [3]	Potency [4]	Potency [5]	Potency [6]	Potency [7]	Potency [8]	Potency [9]	Potency [10]
CC[C@H](NC(C)C)[C@H](O)c1ccc(O)c2[nH]c(=O)ccc12	inactive	inactive	inactive	inactive	inactive	inactive	inactive	inactive	inactive	inactive
NCCCC(O)(P(=O)(O)O)P(=O)(O)O	inactive	inactive	inactive	inactive	inactive	inactive	inactive	inactive	inactive	inactive
Cc1oc(=O)oc1CN1CCN(c2cc3c(cc2F)c(=O)c(C(=O)O)c2n3C(C)S2)CC1 (configuration not stated)	3.98 µM (active)	6.31 µM (active)	11.2 µM (active)	8.91 µM (active)	12.6 µM (active)	10 µM (active)	10 µM (active)	12.6 µM (active)	–	–
NC(N)=NC(N)=NCCc1ccccc1	inactive	inactive	inactive	inactive	inactive	inactive	inactive	inactive	inactive	inactive
CN(CCOc1ccc(CC2SC(=O)NC2=O)cc1)c1ccccn1 (configuration not stated)	inactive	inactive	inactive	inactive	inactive	inactive	inactive	inactive	inactive	inactive
COc1cc2c(Nc3ccc(Br)cc3F)ncnc2cc1OCC1CCN(C)CC1	3.16 µM (active)	2.82 µM (active)	3.16 µM (active)	5.01 µM (active)	3.55 µM (active)	3.16 µM (active)	3.55 µM (active)	3.16 µM (active)	–	–
CC(C)NCC(O)c1ccc(NS(C)(=O)=O)cc1 (configuration not stated)	inactive	inactive	inactive	inactive	inactive	inactive	inactive	inactive	inactive	inactive
COc1ccc2cc3[n+](cc2c1OC)CCc1cc2c(cc1-3)OCO2	0.282 µM (active)	0.708 µM (active)	1.26 µM (active)	1.41 µM (active)	1.12 µM (active)	1 µM (active)	0.708 µM (active)	0.891 µM (active)	0.849 µM (active)	2.13 µM (active)
Cc1noc(NS(=O)(=O)c2ccc(N)cc2)c1C	inactive	inactive	inactive	inactive	inactive	inactive	inactive	inactive	inactive	inactive
CN(C)CCc1c[nH]c2ccc(CS(=O)(=O)N3CCCC3)cc12	inactive	inactive	inactive	inactive	inactive	inactive	inactive	inactive	inactive	inactive
Cc1nnc(NS(=O)(=O)c2ccc(N)cc2)s1	inactive	inactive	inactive	inactive	inactive	inactive	inactive	inactive	inactive	inactive
O=NN(CCCl)C(=O)NC1CCCCC1	inactive	inactive	inactive	inactive	inactive	inactive	inactive	inactive	inactive	inactive
C1CCC(C(CC2CCCCN2)C2CCCCC2)CC1 (configuration not stated)	1.26 µM (active)	11.2 µM (active)	7.94 µM (active)	11.2 µM (active)	11.2 µM (active)	11.2 µM (active)	10 µM (active)	11.2 µM (active)	–	15.1 µM (active)
CCOc1cc(N)c(Cl)cc1C(=O)NCC1CN(Cc2ccc(F)cc2)CCO1 (configuration not stated)	11.2 µM (active)	12.6 µM (active)	8.91 µM (active)	5.01 µM (active)	10 µM (active)	11.2 µM (active)	10 µM (active)	3.98 µM (active)	–	12 µM (active)
C[C@]12C=CC(=O)C=C1CC[C@@H]1[C@@H]2C(=O)C[C@@]2(C)[C@H]1CC[C@]2(O)C(=O)CO	inactive	inactive	inactive	inactive	inactive	inactive	inactive	inactive	inactive	inactive
NC(=O)N1c2ccccc2CC(=O)c2ccccc21	inactive	inactive	inactive	inactive	inactive	inactive	inactive	inactive	inactive	inactive
N=C(N)c1ccc(OCCCCCOc2ccc(C(=N)N)cc2)cc1	0.199 µM (active)	1 µM (active)	0.891 µM (active)	1.41 µM (active)	1.12 µM (active)	1.26 µM (active)	1.12 µM (active)	0.398 µM (active)	1.07 µM (active)	0.849 µM (active)
C[C@@H](NCCCc1cccc(C(F)(F)F)c1)c1cccc2ccccc12	1.12 µM (active)	6.31 µM (active)	3.98 µM (active)	7.08 µM (active)	7.08 µM (active)	8.91 µM (active)	11.2 µM (active)	–	–	13.5 µM (active)
Nc1nc(N)nc(-c2cc(Cl)ccc2Cl)n1	inactive	inactive	inactive	inactive	inactive	inactive	inactive	inactive	inactive	inactive
